These results are taken from PubChem BioAssay (NCI).

Among the test systems are SR leukemia; RPMI-8226 leukemia; OVCAR-8 ovarian; OVCAR-5 ovarian; OVCAR-4 ovarian; SK-OV-3 ovarian; IGROV1 ovarian; OVCAR-3 ovarian; HS 578T breast; NCI/ADR-RES ovarian; T-47D breast; BT-549 breast; MDA-MB-435 melanoma; SW-620 colon; MCF7 breast; HCT-116 colon; HCC-2998 colon; KM12 colon.
Assay in all cases: NCI-60 one-dose screen, 48 h (100 = growth as untreated, 0 = no growth, -100 = all killed)
Common to all, as to details: 10 µM unless noted

About 83,000 compounds went through this panel and 20% of them were active in at least one assay; those are over-represented in the sample as a whole.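 The endpoint reported here, percent growth, reads 100 for growth as untreated, 0 for no net growth and -100 for all cells dead.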 A number with no mark means an inactive call. Active and inactive are the calls of the source. How the source made its calls: active means growth percent below 10; inactive means the rest.

Turning to `S=c1cc(S)c2cc(Br)ccc2[nH]1`, the growth in the test on SR leukemia was 94.1%; with RPMI-8226 leukemia, 96.7%; with OVCAR-8 ovarian, 91.5%; with OVCAR-5 ovarian, 114%; with OVCAR-4 ovarian, 92.6%; with SK-OV-3 ovarian, 98.6%. Further, the growth in the test on IGROV1 ovarian was 89.5%; in the test with OVCAR-3 ovarian, 100%; in the test on HS 578T breast, 109%; in the test with NCI/ADR-RES ovarian, 101%; in the test on T-47D breast, 84.5%; with BT-549 breast, 90.7%. In addition, the growth in the test with MDA-MB-435 melanoma is 95.5%; with SW-620 colon, 99.2%; in the test with MCF7 breast, 88.7%; in the test on HCT-116 colon it was 78.2%; with HCC-2998 colon it was 102%; in the test on KM12 colon, 101%.

Take `COc1ccc(C(=O)C2C(C#N)C(C#N)C3c4ccccc4C=CN23)cc1` (centres undefined): the growth was 105% in the test with SR leukemia; 73.1% in the test with RPMI-8226 leukemia; -4.32% (active) in the test on OVCAR-8 ovarian; 101% with OVCAR-5 ovarian; 62.9% with OVCAR-4 ovarian; 93.6% in the test on SK-OV-3 ovarian. For the same molecule, the growth in the test on IGROV1 ovarian was 81%; in the test with OVCAR-3 ovarian, 92.2%; with HS 578T breast, 95.1%; with NCI/ADR-RES ovarian, 87.9%; with T-47D breast, 61.5%; in the test on BT-549 breast it was 95%. Besides, the growth in the test with MDA-MB-435 melanoma was 96.1%; with SW-620 colon it was 99.7%; in the test on MCF7 breast it was 91.3%; with HCT-116 colon it was 86.1%; with HCC-2998 colon, 101%; with KM12 colon, 98.3%.

With `COc1ccc(C(=O)CSc2nc(-c3cc(OC)ccc3OC)cc(-c3ccc(Cl)cc3)c2C#N)cc1`, the growth with SR leukemia was 65.3%; in the test on RPMI-8226 leukemia, 78.5%; in the test with OVCAR-8 ovarian it was 61.2%; with OVCAR-5 ovarian, 81.2%; in the test on OVCAR-4 ovarian, 24.8%; in the test on SK-OV-3 ovarian, 33.3%. Moreover, the growth in the test with IGROV1 ovarian is 62.4%; in the test with OVCAR-3 ovarian, 98.1%; with HS 578T breast, 57.8%; in the test on NCI/ADR-RES ovarian, 77.5%; with T-47D breast, 32.3%; with BT-549 breast, 10.8%. Besides, the growth in the test with MDA-MB-435 melanoma is 26%; in the test with SW-620 colon, 50.7%; with MCF7 breast it was 46.5%; in the test on HCT-116 colon it was 30.2%; with HCC-2998 colon, 78.3%; in the test with KM12 colon, 48.3%.

For `Nc1ccccc1NC(=O)c1ccc(-n2nc(-c3ccccc3)c3ccccc32)cc1`, the growth with SR leukemia was 48.6%; with RPMI-8226 leukemia it was -8.09% (active); with OVCAR-8 ovarian, 62.6%; in the test on OVCAR-5 ovarian it was 87.1%; in the test on OVCAR-4 ovarian, 77%; with SK-OV-3 ovarian, 107%. Also, the growth in the test with IGROV1 ovarian is 68.5%; in the test with OVCAR-3 ovarian, 72.6%; in the test on HS 578T breast it was 83.5%; in the test on NCI/ADR-RES ovarian, 54%; in the test with T-47D breast, 76.9%; in the test with BT-549 breast, -92.3% (active). For the same molecule, the growth in the test on MDA-MB-435 melanoma was 92.2%; in the test with SW-620 colon, 84.8%; with MCF7 breast it was 57.1%; with HCT-116 colon it was 58.1%; in the test on HCC-2998 colon, 104%; with KM12 colon, 91.4%.

As for `COc1cc(/C=N/O)nc(-c2ccccn2)c1`, the growth was 9.23% (active) in the test on SR leukemia; 18.7% in the test on RPMI-8226 leukemia; 17.6% with OVCAR-8 ovarian; 45.3% in the test on OVCAR-5 ovarian; 22.2% in the test on OVCAR-4 ovarian; 28.6% in the test with SK-OV-3 ovarian. Further, the growth in the test on IGROV1 ovarian is 19.2%; in the test with OVCAR-3 ovarian it was 18.2%; in the test with HS 578T breast, 65%; in the test on NCI/ADR-RES ovarian it was 4.37% (active); in the test with T-47D breast, 37.5%; in the test on BT-549 breast, 33.7%. Also, the growth in the test with MDA-MB-435 melanoma was 23.6%; in the test on SW-620 colon, 27.4%; in the test on MCF7 breast, 15.9%; with HCT-116 colon, 20.9%; in the test with HCC-2998 colon it was 26.4%; in the test with KM12 colon it was 23%.

For `COc1cc(C2=C(c3cn(C)c4ccccc34)COC2=O)cc(OC)c1OC`, the growth with SR leukemia is 8.24% (active); with RPMI-8226 leukemia, 15.2%; in the test with OVCAR-8 ovarian, 24.8%; in the test on OVCAR-5 ovarian, 17.3%; in the test with OVCAR-4 ovarian, 21.4%; in the test with SK-OV-3 ovarian, 28.3%. For the same molecule, the growth in the test on IGROV1 ovarian is 11.1%; with OVCAR-3 ovarian, -13.8% (active); in the test with HS 578T breast it was -6.29% (active); in the test on NCI/ADR-RES ovarian it was 13%; with T-47D breast it was 22.6%; with BT-549 breast, 16.7%. The growth with MDA-MB-435 melanoma was -59.5% (active); in the test on SW-620 colon, 13.7%; with MCF7 breast it was 14.8%; with HCT-116 colon it was 1.75% (active); in the test on HCC-2998 colon, 0.901% (active); in the test on KM12 colon, 13.2%.

Consider `Cn1ccnc1C(=O)/C=C/c1ccc(CC(=O)NC2CCCCC2)cc1`, for which the growth with SR leukemia was 24.8%; in the test on RPMI-8226 leukemia, 20.3%; with OVCAR-8 ovarian, 62.4%; in the test on OVCAR-5 ovarian, 96.8%; with OVCAR-4 ovarian, 58.6%; in the test with SK-OV-3 ovarian it was 92.9%. Besides, the growth is 60.4% with IGROV1 ovarian; 27.6% with OVCAR-3 ovarian; 86.1% with HS 578T breast; 75.9% in the test on NCI/ADR-RES ovarian; 47.9% with T-47D breast; 54.1% with BT-549 breast. The growth was 54.1% in the test on MDA-MB-435 melanoma; 23.1% with SW-620 colon; 44.3% in the test on MCF7 breast; 21.5% with HCT-116 colon; 100% in the test with HCC-2998 colon; 28.9% in the test on KM12 colon.

`OC(c1cccc(C(F)(F)F)c1)c1cnccc1NC1CCCCC1` (centres undefined): the growth with SR leukemia is 51.6%; with RPMI-8226 leukemia, 29.9%; in the test on OVCAR-8 ovarian, 86.9%; with OVCAR-5 ovarian it was 95.3%; with OVCAR-4 ovarian it was 74.7%; in the test on SK-OV-3 ovarian, 95.9%. Further, the growth with IGROV1 ovarian is 76.3%; with OVCAR-3 ovarian, 81.1%; with HS 578T breast it was 80.6%; in the test on NCI/ADR-RES ovarian it was 79.1%; with T-47D breast, 49.1%; with BT-549 breast, 93.5%. Further, the growth is 86.6% in the test with MDA-MB-435 melanoma; 77.6% with SW-620 colon; 71.4% in the test on MCF7 breast; 51.1% with HCT-116 colon; -11.3% (active) in the test on HCC-2998 colon; 80.8% in the test with KM12 colon.
